# PubChem BioAssay
# “And” between values parts separate entries of the source, which are not always exact repeats. Equal entries are not always repeated. The source made the active and inactive calls.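 The calls were made as follows, unless noted: active = compounds whose cell count with miR-34 switched on is under 0.7 times the count with it off; inactive = the rest.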
# How the values were obtained:
# [1] = viability loss with induced miR-34 in A549 – imaging, A549 dox-inducible miR-34, nuclei and caspase counts, primary screen (AID 1347080); conditions: A549 miR-34 inducible, Hoechst nuclei count, 48 h; also: test concentration not given here
# [2] = MELAS cybrid and Rieske KO viability enhancers – cell-based, MELAS cybrids, Rieske KO mouse fibroblasts, CellTiter-Glo, primary screen (AID 1508586;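 active = mean z-score across replicates of 1.96 or higher in either the MELAS or the Rieske mutant cell line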;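 also: test concentration not given here; z relative to plate mean and SD of compound and empty wells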); conditions: low glucose
# [3] = galactose survival enhancers in mitochondrial complex I cybrids – cell-based, galactose medium, ATP luminescence, primary screen (AID 1645843;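 active = z-score of at least 1.8 in each of two replicates, scored against plate mean and spread of sample wells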;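 also: positive z means more ATP and so rescue of galactose-driven cybrid death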); conditions: complex I mutant cybrid cells, 72 h, stronger effect = higher value
# [4] = stronger effect = lower value, cell number ratio, induced over uninduced
# [5] = measured here: relative caspase fold change +Dox/-Dox
# [6] = measured here: total cells with miR-34 induction, stronger effect = lower value
# [7] = measured here: total cells without miR-34 induction
# [8] = MELAS cybrid survival, CellTiter-Glo 48 h, stronger effect = higher value
# [9] = Rieske KO mouse fibroblast survival, CellTiter-Glo 72 h
Compound,"fold change [1, 4]","fold change [1, 5]","cell count [1, 6]","cell count [1, 7]","z-score [2, 8]","z-score [2, 9]",z-score [3]
O=C(Cn1nnc(-c2ccccc2)n1)Nc1ccnn1Cc1ccccc1,0.843 (inactive),1.22,7640,9060,-0.218 (inactive),-0.596,0.045 (inactive)
Cc1ccccc1-n1cc(-c2ccnc(NCCC3(O)CCN(C)CC3)n2)cn1,0.797 (inactive),1.49,8470,10600,0.152 (inactive),-0.0851,-0.43 (inactive)
CNC(=O)c1cc(Oc2ccc3nc(Nc4ccc(Cl)c(C(F)(F)F)c4)[nH]c3c2)ccn1,0.938 (inactive),0.861,2770,2950,1.25 (inactive),-0.647,-2.66 (inactive)
COc1ccc(-c2cc(-n3cccn3)ncn2)c(-n2cccn2)c1,0.922 (inactive),1.07,8340,9050,-0.554 (inactive),0.208,-0.595 (inactive)
COc1cc(F)c(-c2nc3c(cnn3Cc3cccs3)[nH]2)c(F)c1,0.818 (inactive),1.31,6350,7760,-0.593 (inactive),-0.339,2.49 (active)
CC(O)c1cn(C2CCN(c3ncnc4nc[nH]c34)CC2)nn1 (stereo not drawn),0.902 (inactive),1.71,9250,10300,0.294 (inactive),-0.198,-0.55 (inactive)
Cc1csc(CNc2nccc(-c3cnn(-c4ccccc4)c3)n2)n1,0.775 (inactive),1.81,4550,5870,-0.292 (inactive),0.283,-0.175 (inactive)
OB(O)c1cc2ccccc2s1,0.864 (inactive),0.659,7300,8450,-0.459 (inactive),0.539,0.265 (inactive)
NC(N)=NC(N)=Nc1cc(C(F)(F)F)ccc1Cl,0.901 (inactive),0.694,7310,8110,0.898 (inactive),-0.189,-1.95 (inactive)
CC[C@H](C)[C@H](NC(=O)c1nc2ccccc2c(=O)[nH]1)C(=O)OC,0.844 (inactive),2.34,7550,8940,0.166 (inactive),-0.367,-0.31 (inactive)
CCCCCC(O)C=CC1C(O)CC(=O)C1CCCCCCC(=O)O (stereo not drawn),0.973 (inactive) and 0.918 (inactive),0.603 and 0.896,9870 and 7520,10100 and 8190,-0.372 (inactive),0.491,0.865 (inactive)
Cc1ncsc1-c1ccn(CC(=O)Nc2ccnn2C2CCCCC2)n1,0.823 (inactive),0.676,7140,8680,-0.424 (inactive),0.121,-0.57 (inactive)
CCCOc1ccc(CC(=O)O)cc1Cl,0.877 (inactive),0.341,8590,9790,0.699 (inactive),0.326,0.735 (inactive)
O=C1CN(C(=O)c2ccncc2)CCN1Cc1ccc2c(c1)OCO2,0.914 (inactive),1.59,9040,9890,-0.12 (inactive),-0.568,-0.52 (inactive)
CCOC(=O)c1c(C)n[nH]c1C,0.871 (inactive),0.655,8840,10200,0.691 (inactive),-0.58,0.425 (inactive)
CC(C)(C)C(=O)Nc1ccc2c(c1)CC(=O)N2,0.817 (inactive),1.77,8370,10200,0.0898 (inactive),0.0111,-0.52 (inactive)
CSCCC(NC(C)=O)C(=O)O (stereo not drawn),0.861 (inactive),0.784,8190,9520,0.71 (inactive),-0.087,0.53 (inactive)
COc1ccc(-n2cccn2)c(-c2nnc3ccccn23)c1,0.89 (inactive),0.706,8500,9550,-0.172 (inactive),-0.541,-0.55 (inactive)
O=C(O)c1ccc(O)cc1O,0.891 (inactive),0.246,8740,9810,-0.11 (inactive),-0.1,0.565 (inactive)
Fc1cccc(F)c1-c1nc2c(cnn2Cc2cccs2)[nH]1,0.88 (inactive),2.16,8590,9770,-0.231 (inactive),0.598,-0.555 (inactive)

Compound,"fold change [1, 4]","fold change [1, 5]","cell count [1, 6]","cell count [1, 7]","z-score [2, 8]","z-score [2, 9]",z-score [3]
CCSCCNc1nccc(-c2cn(C)nc2C)n1,0.861 (inactive),2.06,8420,9770,-0.242 (inactive),0.458,-0.585 (inactive)
COc1ccc(CN(C)C(=O)Nc2nc(-c3ccccc3)ns2)cc1,0.886 (inactive),1.46,6810,7690,-0.0703 (inactive),0.35,0.77 (inactive)
Cc1nsc(NC(=O)NCc2ccccc2-n2ccnc2C)n1,0.866 (inactive),1.23,9020,10400,0.0398 (inactive),-0.281,-0.575 (inactive)
COc1ccc(-c2oc3c(CC=C(C)C)c(OC4OC(CO)C(O)C(O)C4O)cc(O)c3c(=O)c2OC2OC(C)C(O)C(O)C2O)cc1 (stereo not drawn),0.929 (inactive) and 0.864 (inactive),1.15 and 1.26,9660 and 9050,10400 and 10500,-0.309 (inactive),0.107,0.865 (inactive)
COc1cccc2c(=O)n(Cc3ccc4ncccc4c3)cnc12,0.883 (inactive),1.22,8080,9140,-0.263 (inactive),-0.193,-0.28 (inactive)
OCCCc1cn(CC2CCN(c3ncnc4nc[nH]c34)CC2)nn1,0.959 (inactive),1.9,8820,9200,0.238 (inactive),-0.383,-0.565 (inactive)
COc1cccc2ccc(-c3coc4ccccc4c3=O)nc12,0.946 (inactive),0.913,7730,8170,-0.341 (inactive),0.246,2.79 (active)
CC(C)=CCn1cnc(=N)c2[nH]cnc21,0.911 (inactive),0.79,8970,9850,-0.546 (inactive),-0.741,1.17 (inactive)
Nc1ccc(CCC(=O)O)cc1,0.96 (inactive),0.255,9320,9710,0.558 (inactive),-0.0102,1.27 (inactive)
COc1ccc(CN2CCN(c3cc(C)nc(N)n3)CC2=O)cc1,0.879 (inactive),1.5,8130,9240,0.162 (inactive),0.559,-0.615 (inactive)
COc1ccc(C=CC(=O)O)cc1O,0.917 (inactive),0.34,9250,10100,0.642 (inactive),-0.171,0.285 (inactive)
CCc1noc(Cn2cnc3sc4c(c3c2=O)CCC(C)C4)n1 (stereo not drawn),0.911 (inactive),1.55,8510,9340,0.0666 (inactive),0.0902,-0.515 (inactive)
CSc1n[nH]c(-c2ccc(Cl)cc2)n1,0.939 (inactive),0.52,8540,9100,1.97 (active),-0.569,0.11 (inactive)
CC1(C)CC(Nc2nccc(-c3cnn(-c4ccccc4)c3)n2)CC(C)(C)N1,0.881 (inactive),3.09,4870,5530,-0.228 (inactive),0.372,3.44 (active)
OCCN1CC(O)C(O)C(O)C1CO (stereo not drawn),0.949 (inactive) and 0.938 (inactive),1.7 and 0.717,10100 and 10300,10600 and 11000,-0.386 (inactive),0.318,0.805 (inactive)
Cc1cc(C)nc(-c2cnn(CC(=O)Nc3cc(C)nn3-c3ccccn3)c2)n1,0.882 (inactive),1.32,5870,6650,-0.672 (inactive),-0.181,-0.415 (inactive)
O=C(OC1Cc2c(O)cc(O)cc2OC1c1cc(O)c(O)c(O)c1)c1cc(O)c(O)c(O)c1 (stereo not drawn),0.855 (inactive) and 0.924 (inactive),1.5 and 0.635,9030 and 8300,10600 and 8990,-0.179 (inactive),-0.151,-1.44 (inactive)
CN1CCN(Cc2cccc(Oc3ccccc3)c2)CC1CCO (stereo not drawn),0.916 (inactive),1.42,8810,9620,-0.228 (inactive),-0.0315,-0.55 (inactive)
CCn1ncc(NC(=O)Cn2nc(C)c(-c3ccc(-n4cccn4)cc3)c2C)n1,0.87 (inactive),1.42,4370,5020,-1.09 (inactive),1.3,-0.54 (inactive)
